Assay [1] can be described thus: Confirmation and Secondary Assay for Modulators of Hemoglobin Beta Chain Splicing at IVS2 705 locus (AID 930).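 Further: HeLa cells stably expressing the EGFP-705 splicing reporter; GFP fluorescence per well restored by corrected splicing of the IVS2-705 intron in EGFP; % of control where 0% means no effect.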 An outline of the steps:
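HeLa EGFP-705 reporter; 500 cells/well, o/n 37C 5% CO2; cpd 2 d; 488 ex/500-520 em laser scan; total peak GFP intensity/well. Ref: 500 nM […] antisense PNA.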

Assay [2] can be described thus: qHTS Assay for Lipid Storage Modulators (AID 1519; calls by dose curve; on activity change, negative = inhibition: on the % scale 0 is the no-effect control and ±100 the full control effect). Particulars: Drosophila S3 cells, BODIPY lipid droplet/cell ratio, laser cytometry, cells loaded with oleic acid; for activity change, negative = inhibition: at 57.5 µM (top of the series). An outline of the steps:
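Cells seeded at 5,000 per well were treated with compounds over a concentration series and loaded with oleic acid (400 uM, as added). Lipid droplet fluorescence (488 nm excitation, 500-530 nm channel) was read by laser-scanning cytometry and normalized to 20 uM Triacsin C.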

The nature of assay [3]: qHTS profiling for inhibitors of Plasmodium falciparum proliferation (AID 504749). Further: potency means the concentration at half of the fitted maximal effect.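 On activity, negative = inhibition: 0% = DMSO vehicle and full inhibition = artemisinin control.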 On all read-outs here: nearly all actives have a fitted effect of over 60% in size. Conditions: P. falciparum in erythrocytes, SYBR Green DNA, 72 h; for activity, negative = inhibition: at 28.7 µM (top of the series). An outline of the steps: (§1)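 SYBR Green fluorescence (ex 485 nm, em 535 nm) reports parasite DNA after 72 h compound exposure of infected red cells at 0.3% parasitemia, 2.5% hematocrit; signal normalized to 0.29 uM artemisinin and vehicle wells.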
Background: Quantitative high-throughput screening tests each substance at several concentrations.

In a further assay the test system is C2A. The assay is described as above. Conditions: P. falciparum in erythrocytes, SYBR Green DNA, 72 h; series mostly up to 12.8 µM. An outline of the steps:
as §1

The test system of another assay is CP185. The description is as above. Particulars: P. falciparum in erythrocytes, SYBR Green DNA, 72 h; series mostly up to 12.8 µM. An outline of the steps: as §1
For another assay, the system named is CP201. The assay is described as above. Particulars: P. falciparum in erythrocytes, SYBR Green DNA, 72 h; series mostly up to 12.8 µM. The method, boiled down:
as §1

For another assay, the system named is CP211. The assay is described as above. Particulars: P. falciparum in erythrocytes, SYBR Green DNA, 72 h; series mostly up to 12.8 µM. The method, boiled down:
as §1

The next assay relates to CP238. The description is as above. Particulars: P. falciparum in erythrocytes, SYBR Green DNA, 72 h; series mostly up to 12.8 µM. The method, boiled down:
as §1

Another assay concerns CP262. The assay is described as above. Conditions: P. falciparum in erythrocytes, SYBR Green DNA, 72 h; series mostly up to 12.8 µM. The method, boiled down: as §1
For the next assay, the system named is CP268. Described as above. Particulars: P. falciparum in erythrocytes, SYBR Green DNA, 72 h; series mostly up to 12.8 µM. The method, boiled down:
as §1

Another assay concerns CP269. The assay is described as above. Conditions: P. falciparum in erythrocytes, SYBR Green DNA, 72 h; series mostly up to 12.8 µM. The method, boiled down:
as §1

Another assay has as its system CP305. The assay is described as above. Particulars: P. falciparum in erythrocytes, SYBR Green DNA, 72 h; series mostly up to 12.8 µM. The method, boiled down: as §1
For a further assay, the system named is CP315. Described as above. Particulars: P. falciparum in erythrocytes, SYBR Green DNA, 72 h; series mostly up to 12.8 µM. An outline of the steps:
as §1

Another assay concerns CP325. Described as above. Conditions: P. falciparum in erythrocytes, SYBR Green DNA, 72 h; series mostly up to 12.8 µM. An outline of the steps: as §1
Another assay has as its system CP329. The assay is described as above. Conditions: P. falciparum in erythrocytes, SYBR Green DNA, 72 h; series mostly up to 12.8 µM. The method, boiled down:
as §1

A further assay deals with FAB9. The assay is described as above. Conditions: P. falciparum in erythrocytes, SYBR Green DNA, 72 h; series mostly up to 12.8 µM. An outline of the steps: as §1
The test system of another assay is JCK. The assay is described as above. Conditions: P. falciparum in erythrocytes, SYBR Green DNA, 72 h; series mostly up to 12.8 µM. An outline of the steps: as §1
A further assay has as its system PC15. The description is as above. Particulars: P. falciparum in erythrocytes, SYBR Green DNA, 72 h; series mostly up to 12.8 µM. An outline of the steps:
as §1

The test system of a further assay is PC49. Described as above. Particulars: P. falciparum in erythrocytes, SYBR Green DNA, 72 h; series mostly up to 12.8 µM. The method, boiled down: as §1
Assay [4] addresses Ubiquitin carboxyl-terminal hydrolase 1 (Homo sapiens) (UniProt O94782). In words: Inhibitors of USP1/UAF1: Pilot qHTS (AID 504865).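 Further: rhodamine fluorescence freed from ubiquitin-rhodamine substrate followed over time; top concentration of the series differs between compounds; on the % scale 0 is the no-effect control and ±100 the full control effect; nearly all actives have a fitted effect of over 35% in size.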 An outline of the steps:
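USP1/UAF1 complex (1nM) preincubated with compound 15 min at room temperature, then Ub-Rho substrate (150nM final) added. Fluorescence read kinetically at 480/540 nm, 6 reads every 60 seconds. Buffer: 50mM HEPES pH 7.8, 0.5mM EDTA, 0.1 mg/ml BSA, 1mM TCEP, 0.01% Tween-20.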

The mark [5] stands for this setting: measured here: cell count channel max response.
Where [6] appears, read: measured here: lipid channel max response.

Results filed as inconclusive are left out. Calls of active or inactive are those of the source. Unless noted, the call rests on the fitted dose curve; in most records, active means well fitted curve in the direction sought with a large enough effect; inconclusive means small, poorly fitted or top-dose-only effect, or another doubt; inactive means no such curve, though single readings can be large; an effect the other way counts as inactive or inconclusive.

Ubiquitin carboxyl-terminal hydrolase 1 (Homo sapiens), sequence (O94782 whole entry, looked up): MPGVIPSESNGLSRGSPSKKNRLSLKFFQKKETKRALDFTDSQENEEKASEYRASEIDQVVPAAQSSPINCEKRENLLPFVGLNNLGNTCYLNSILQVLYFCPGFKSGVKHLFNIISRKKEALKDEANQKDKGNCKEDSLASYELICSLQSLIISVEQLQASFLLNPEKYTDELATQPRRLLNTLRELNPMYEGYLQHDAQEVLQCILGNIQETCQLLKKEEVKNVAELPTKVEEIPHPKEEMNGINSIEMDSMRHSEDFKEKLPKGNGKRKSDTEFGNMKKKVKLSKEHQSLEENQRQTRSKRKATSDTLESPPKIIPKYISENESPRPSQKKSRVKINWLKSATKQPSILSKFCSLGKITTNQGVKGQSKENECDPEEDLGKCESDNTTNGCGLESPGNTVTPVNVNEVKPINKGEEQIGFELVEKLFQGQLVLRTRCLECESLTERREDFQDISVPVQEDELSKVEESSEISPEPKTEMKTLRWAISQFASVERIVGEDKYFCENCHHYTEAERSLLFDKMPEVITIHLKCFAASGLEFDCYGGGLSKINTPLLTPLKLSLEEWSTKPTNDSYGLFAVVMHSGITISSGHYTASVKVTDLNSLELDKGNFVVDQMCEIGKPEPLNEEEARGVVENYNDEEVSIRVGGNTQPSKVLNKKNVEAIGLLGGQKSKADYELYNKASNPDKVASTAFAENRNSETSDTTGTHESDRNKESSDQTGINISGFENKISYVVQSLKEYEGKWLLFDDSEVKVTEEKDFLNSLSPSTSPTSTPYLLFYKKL

Regarding `CC(=O)OC1CCC2C3CCc4cc(O)ccc4C3CCC12C` (centres undefined), the Potency entry (in assay [1]; with C2A; in the assay on CP185; in the assay with CP201; in the assay with CP211; in the assay on CP238) was “inactive” in each case. The Potency result with CP262, with CP268, in the assay with CP269, in the assay on CP305, in the assay with CP315 and with CP325 was “inactive” each time. Besides, the Potency result in the assay with CP329, in the assay on FAB9, with JCK, in the assay with PC15 and in the assay with PC49 was “inactive” each time. Besides, in assay [2], the activity change, negative = inhibition is -1.06% (inactive). Besides, the max response is 7.54% in assay [2] (setting [5]) and 8.25% in assay [2] (setting [6]). For the same compound, the activity, negative = inhibition in assay [3] (parasite line A) was 6.77% (inactive); in [3] (parasite line B) it was 4.39% (inactive).
With `OCC1OC([S-])[C@H](O)C(O)C1O.[Au+]` (some centres undefined), the Potency entry (in [1]; in [4]; in the assay with C2A; with CP185; in the assay with CP201; in the assay with CP211) was “inactive” in each case. Besides, the Potency entry in the assay on CP238, in the assay on CP262, in the assay with CP268, with CP269, in the assay on CP305 and with CP315 was “inactive” throughout. In addition, the Potency result in the assay on CP325, in the assay with CP329, in the assay on FAB9, in the assay with JCK, in the assay on PC15 and in the assay with PC49 was “inactive” in each case. Besides, the activity change, negative = inhibition in [2] is 9.01% (inactive). Besides, the max response in assay [2] (setting [5]) is 5.52%; in [2] (setting [6]), 19.8%. In addition, the results for the activity, negative = inhibition in assay [3] (parasite line A) and in assay [3] (parasite line B) were -14% (inactive) and -7.29% (inactive), respectively.
Take `NC(C(=O)O)[C@@H]1CC(Cl)=NO1` (some centres undefined): the Potency result in assay [1] and in assay [4] was “inactive” throughout. In assay [2], the activity change, negative = inhibition is 6.89% (inactive). Moreover, the max response in [2] (setting [5]) stood at 16.9%; in assay [2] (setting [6]), 29%. The Potency in [3] (parasite line A) was 1260 nM (active); in assay [3] (parasite line B), 2820 nM (active); in the assay on C2A, 1120 nM (active); with CP185, 2820 nM (active); in the assay on CP201 it was 3010 nM (active); in the assay with CP211 it was 2690 nM (active). The Potency with CP238 is 2820 nM (active); with CP262 it was 4260 nM (active); in the assay with CP268 it was 1510 nM (active); in the assay on CP269, 2690 nM (active); with CP305 it was 1510 nM (active); in the assay on CP315, 3380 nM (active). Also, the Potency in the assay on CP325 is 2690 nM (active); with CP329 it was 3010 nM (active); in the assay with FAB9, 2820 nM (active); in the assay with JCK, 5620 nM (active); in the assay on PC15, 3160 nM (active).
`COc1c(O)cc(O)cc1O`: the Potency result in assay [1] and in [4] was “inactive” each time. The activity change, negative = inhibition in [2] is -1.6% (inactive). In addition, the max response in assay [2] (setting [5]) was 3.65%; in assay [2] (setting [6]), 4.87%.
For the compound `CC(=O)[C@]1(O)CCC2C3C=C(Cl)C4=CC(=O)C5CC5[C@@]4(C)C3CC[C@]21C` (some centres undefined), the Potency result (in assay [1]; in the assay on C2A; in the assay with CP185; in the assay with CP201; with CP211; in the assay on CP238) was “inactive” each time. Moreover, the Potency result with CP262, with CP268, in the assay with CP269, with CP305, in the assay on CP315 and in the assay on CP325 was “inactive” throughout. The Potency entry in the assay on CP329, in the assay on FAB9, with JCK, in the assay on PC15 and with PC49 was “inactive” each time. For the same compound, the activity change, negative = inhibition in [2] was 8.7% (inactive). Further, the max response in assay [2] (setting [5]) was 4.22%; in [2] (setting [6]), 14.3%. Besides, the activity, negative = inhibition in assay [3] (parasite line A) is 6.27% (inactive); in assay [3] (parasite line B) it was 5.21% (inactive).

The values above are taken from PubChem BioAssay (NCATS).
